Test results: PubChem BioAssay (NCI)
The panel holds about 83,000 compounds, 20% with a hit somewhere; the sample as a whole holds those more often.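 Treatment: one concentration, 48 hours, 96-well format. Scoring: percent growth, with anything below 10 considered active.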 Values without a mark were called inactive. Activity calls are given as the source filed them.

Tests used:
Experiment in all cases: NCI-60 one-dose screen, 48 h (100 = growth as untreated, 0 = no growth, -100 = all killed)
Settings in all cases: 10 µM unless noted
NCI-H23 lung = test system: NCI-H23 lung
NCI-H226 lung = test system: NCI-H226 lung
NCI-H322M lung = test system: NCI-H322M lung
HOP-62 NSCLC = test system: HOP-62 NSCLC
NCI-H460 lung = test system: NCI-H460 lung
NCI-H522 lung = test system: NCI-H522 lung
A549/ATCC NSCLC = test system: A549/ATCC NSCLC
786-0 renal = test system: 786-0 renal
COLO 205 colon = test system: COLO 205 colon
DU-145 prostate = test system: DU-145 prostate
K-562 leukemia = test system: K-562 leukemia
MDA-MB-231 breast = test system: MDA-MB-231 breast
RXF 393 renal = test system: RXF 393 renal
SF-268 CNS = test system: SF-268 CNS
SF-295 CNS = test system: SF-295 CNS
SF-539 CNS = test system: SF-539 CNS
UACC-257 melanoma = test system: UACC-257 melanoma
M14 melanoma = test system: M14 melanoma

Row | SMILES | growth (NCI-H23 lung) | growth (NCI-H226 lung) | growth (NCI-H322M lung) | growth (HOP-62 NSCLC) | growth (NCI-H460 lung) | growth (NCI-H522 lung) | growth (A549/ATCC NSCLC) | growth (786-0 renal) | growth (COLO 205 colon) | growth (DU-145 prostate) | growth (K-562 leukemia) | growth (MDA-MB-231 breast) | growth (RXF 393 renal) | growth (SF-268 CNS) | growth (SF-295 CNS) | growth (SF-539 CNS) | growth (UACC-257 melanoma) | growth (M14 melanoma)
1 | CC1(C)NCCC[C@]2(C)[C@H]3C/C(=N\O)C4[C@@H]5C[C@@](C)(CO)CC[C@]5(C)CC[C@@]4(C)[C@]3(C)CC[C@@H]12 (stereo partly specified) | 94.2% | 94.3% | 101% | 111% | 100% | 97.4% | 95.3% | 98.4% | 103% | 106% | 80.7% | 93.7% | 91.5% | 87.6% | 100% | 97.8% | 102% | 101%
2 | COc1cc2nc(Cl)nc(Nc3cccc(C4=Nc5c(N)nc(N)nc5NC(c5ccc(Cl)cc5)C4)c3)c2cc1OC (stereo unspecified) | 87.8% | 90.4% | 86.3% | 18% | 2.91% (active) | 34.6% | 37.2% | -52.1% (active) | 21.5% | 87.7% | -22% (active) | 72.9% | 73.6% | 84.2% | -23.9% (active) | 89.3% | 87.3% | 52.2%
3 | O=C(CN1CCN(c2cc(=O)n(-c3ccccc3)c3ccccc23)CC1)Nc1ccc(F)cc1 | 57.5% | 63.6% | 83.6% | 83% | 71.1% | 66.1% | 74.7% | 81.9% | 85.3% | 68.5% | 37.3% | 63% | 71.9% | 69.2% | 71.8% | 76.6% | 49.7% | 75.7%
4 | C#C[C@]1(O)CC[C@H]2[C@@H]3CC=C4c5sc(-c6ccc(C)cc6)nc5CC[C@]4(C)[C@H]3CC[C@@]21C | 46.4% | 99.3% | 33% | 23.2% | -0.692% (active) | 27.6% | 38.3% | -52.5% (active) | 104% | 39.8% | 6.37% (active) | 4.97% (active) | -68.1% (active) | 7.62% (active) | -66.5% (active) | -47.7% (active) | -17.9% (active) | -49.9% (active)
5 | O=C(CCn1cc[n+](CC(=O)c2ccc(-c3ccccc3)cc2)c1)Nc1cccc2cccnc12 | 81.1% | 83.3% | 92.2% | 102% | 91.9% | 48% | 94.4% | 97.7% | 72.8% | 90.9% | 45.9% | 65.1% | 90.5% | 72.2% | 100% | 80.8% | 40.9% | 82.3%
6 | C#CCOC(=O)[C@@H]1CCCN1CC#C | 96.7% | 81.2% | 106% | 101% | 87.8% | 96.6% | 80.3% | 87.8% | 88% | 92% | 76.8% | 84.6% | 81.7% | 76.9% | 102% | 90.2% | 97.3% | 98.4%
7 | C#C[C@]1(O)CC[C@H]2[C@@H]3CC=C4c5sc(-c6ccc7c(c6)OCO7)nc5CC[C@]4(C)[C@H]3CC[C@@]21C | 6.36% (active) | 32.3% | 37.1% | 11.2% | -26.2% (active) | 2.16% (active) | 6.31% (active) | -28.9% (active) | 51.9% | 20.1% | 32.6% | 51.8% | -49.3% (active) | 51.7% | -47.7% (active) | -36.6% (active) | 17.7% | 6.34% (active)
8 | C#CCC#CCN1CCC[C@H]1C(=O)NCC(=O)OC | 96.7% | 104% | 101% | 104% | 112% | 100% | 97.6% | 101% | 114% | 105% | 98.1% | 106% | 105% | 108% | 107% | 105% | 93.7% | 107%
9 | NC(N)=Nc1ccc(Oc2cccc(Nc3ccc(Br)c(C(F)(F)F)c3)c2)cn1 | -61% (active) | -78.1% (active) | -43.6% (active) | -46.1% (active) | -76.9% (active) | -64.8% (active) | -23.9% (active) | -67.8% (active) | -73.2% (active) | -94.5% (active) | -30.3% (active) | -57.6% (active) | -10.5% (active) | 7.02% (active) | -86.8% (active) | -50.3% (active) | -28.5% (active) | -62.1% (active)
10 | CCO/C=N/C1=C(C#N)C(c2ccc(OC)cc2)c2sc3c(CC)cccc3c2O1 (stereo unspecified) | 32.2% | 61.8% | 42.2% | 54.8% | 9.18% (active) | 18.6% | 47.1% | 48.7% | 34.4% | 17.6% | 14.5% | 31.7% | -21% (active) | 61.5% | 3.52% (active) | 4.01% (active) | 73.8% | 16.1%
11 | COc1ccccc1-n1cc(C#N)c(N)c1C(=O)c1ccc(Br)cc1 | 87.8% | 94.4% | 96.7% | 63.5% | 79.7% | 48.7% | 78.6% | 91.9% | 76.5% | 97.3% | 20.1% | 79.8% | 85.8% | 89% | 45.5% | 82.7% | 72.5% | 42.3%
12 | CNC1CCc2c(sc(NC(=O)c3ccc(C(C)(C)C)cc3)c2C(N)=O)C1 (stereo unspecified) | 74.3% | 77.3% | 66.4% | 38.4% | 2.17% (active) | 61.6% | 31% | 24.9% | -47.1% (active) | 44.7% | -10% (active) | 56.8% | 59.5% | 79% | -70.9% (active) | 75.8% | 56.2% | 52.8%
13 | NC(N)=Nc1ccc(Oc2cccc(Nc3ccc(Cl)c(C(F)(F)F)c3)c2)cc1 | 47.4% | 53.3% | 61.9% | 13.4% | 2.61% (active) | 49% | 57.4% | 53% | -4.28% (active) | 47.8% | 5.61% (active) | 6.88% (active) | 50% | 32.8% | 4.34% (active) | 80.9% | 27.6% | 41.1%
14 | CCO/C=N/C1=C(C#N)C(c2ccc(F)cc2)c2sc3c(CC)cccc3c2O1 (stereo unspecified) | 28.3% | 51.6% | 42.6% | 48.6% | 3.42% (active) | 8.86% (active) | 24.6% | 26.3% | 12.6% | 19.3% | 8.58% (active) | 29.7% | -20.6% (active) | 47.5% | -6.92% (active) | -12.7% (active) | 69.5% | 8.85% (active)
15 | O=C(CCn1c[n+](CC(=O)c2ccc(F)cc2)c2ccccc21)Nc1cccc2cccnc12 | 83.4% | 78.1% | 93.9% | 85.7% | 88.3% | 67.5% | 102% | 102% | 55.7% | 96.6% | 58.5% | 57.4% | 92.7% | 78.6% | 99.2% | 89.6% | 47.6% | 79.8%
16 | NC(N)=Nc1ccc(Oc2cccc(Nc3ccc(Cl)c(C(F)(F)F)c3)c2)cn1 | -65.6% (active) | -48.8% (active) | -25.9% (active) | -51.2% (active) | -76.2% (active) | -59.5% (active) | -24.1% (active) | -46.3% (active) | -75.9% (active) | -93.4% (active) | -43.5% (active) | -58.1% (active) | -3.9% (active) | 17.7% | -84.7% (active) | 15.9% | -26.1% (active) | -62.4% (active)
17 | NC(N)=Nc1ccc(Nc2cccc(Nc3ccc(Cl)c(C(F)(F)F)c3)c2)cn1 | 41.7% | 24.4% | -6.68% (active) | 19.5% | -23.9% (active) | 8.21% (active) | 57% | 72.6% | -25.1% (active) | 66.1% | -2.73% (active) | 31% | 77.6% | 33.1% | 11.6% | 80.7% | 42.9% | 47.3%
